Measurements published in PubChem BioAssay (NCI).
Several values for one entry are separate records, joined by “and”; a condition that tells them apart may be missing. Equal values may be shown once. This is part of a sample that, as a whole, favours compounds with a hit. Of some 83,000 tested, about 20% had one in any assay.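 Testing used 96-well plates and a 48-hour single-concentration exposure. Example: -40 means 40% of the starting cells died.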 Values without a mark were called inactive. Activity calls are given as the source filed them. Rule for the calls: active = growth percent below 10; inactive = the rest.

Legend:
Assay in all cases: NCI-60 one-dose screen, 48 h (100 = growth as untreated, 0 = no growth, -100 = all killed)
Conditions in all cases: 10 µM unless noted
[1] = system: NCI-H23 lung
[2] = system: NCI-H322M lung
[3] = system: HOP-62 NSCLC
[4] = system: NCI-H460 lung
[5] = system: HOP-92 NSCLC
[6] = system: NCI-H522 lung
[7] = system: 786-0 renal
[8] = system: COLO 205 colon
[9] = system: DU-145 prostate
[10] = system: K-562 leukemia
[11] = system: MALME-3M melanoma
[12] = system: MDA-MB-231 breast
[13] = system: RXF 393 renal
[14] = system: SF-268 CNS
[15] = system: SF-295 CNS
[16] = system: SF-539 CNS
[17] = system: UACC-257 melanoma
[18] = system: M14 melanoma
[19] = system: A549/ATCC NSCLC

Structure (SMILES)	growth [1]	growth [2]	growth [3]	growth [4]	growth [5]	growth [6]	growth [7]	growth [8]	growth [9]	growth [10]	growth [11]	growth [12]	growth [13]	growth [14]	growth [15]	growth [16]	growth [17]	growth [18]	growth [19]
CN(C)CC(CN(C)C)C(O)c1ccccc1 (stereo unspecified)	106%	103%	91.4%	112%	97.9%	76.4%	96.6%	110%	110%	94.5%	105%	114%	110%	99%	96.9%	90.7%	102%	96.4%	–
O=C1c2ccccc2CN1c1ccccc1	94.2%	–	107%	103%	–	74.7%	94.7%	105%	115%	94.2%	118%	95.4%	105%	107%	104%	102%	103%	–	91.4%
Cc1c(Cl)c(C)c(Cc2c(C)c(Cl)c(C)c(Cl)c2O)c(O)c1Cl	-13% (active)	16.1%	15.8%	5.16% (active)	-20% (active)	–	49%	79.4%	30.2%	20.1%	-3.69% (active)	2.41% (active)	4.04% (active)	19.6%	0.164% (active)	15.7%	-0.631% (active)	22.6%	14.4%
CC(C)(C)OC(=O)c1ccc(NCc2cc(O)ccc2O)cc1	59.5%	84.1%	45.1%	53.4%	17.5%	-78.4% (active)	-72.7% (active)	10.8%	57%	3.17% (active)	-40.2% (active)	-38.2% (active)	-68.3% (active)	16.5%	78.4%	-70.1% (active)	-6.29% (active)	44.5%	40.9%
CCNC1=CC(=O)c2ncccc2C1=O	-49.7% (active)	13.9%	-42.5% (active)	-78.3% (active)	145%	–	83.6%	-62.5% (active)	-92.9% (active)	21.2%	-84.6% (active)	51.2%	99%	58.3%	-71.1% (active)	-59.3% (active)	-13.5% (active)	-87.4% (active)	-54.8% (active)
CCCC(=O)OCC(COC(=O)CCC)OC(=O)CCC	104%	–	98.6%	101%	–	99.1%	102%	111%	111%	97.7%	107%	109%	110%	104%	99.9%	103%	95.5%	102%	–
O=C(/C=C/C=C/c1ccc2c(c1)OCO2)N1CCCCC1	95.6% and 102%	101% and 113%	100%	109% and 113%	97.3% and 89.6%	115% and 81.1%	103% and 57.4%	114% and 106%	119% and 110%	90.5% and 70.7%	108% and 214%	98.6% and 98%	105% and 110%	114% and 99.2%	85.4% and 107%	109% and 101%	114% and 106%	109% and 99.5%	104% and 98.5%
CCOC(=O)CN1CCC(C(=O)OCC)CC1	102%	–	–	108%	92.3%	96.1%	109%	112%	118%	118%	111%	103%	127%	113%	119%	117%	110%	105%	103%
O=C1Cc2ccccc2C(=O)N1	103%	96.3%	–	110%	–	77.2%	82.1%	99.2%	112%	46.9%	104%	44.1%	99.1%	97%	102%	103%	89.4%	95.3%	86.1%
CCOC(=O)c1csc(N)n1	105% and 102%	87.1% and 101%	103% and 96.9%	105%	96% and 95.7%	88.7%	101% and 100%	129% and 108%	105% and 104%	101% and 102%	112% and 108%	107% and 98.7%	100%	108% and 96.7%	99.8% and 92.5%	94.8% and 101%	87.3%	–	81.5% and 93.8%
